DT40 TDP1 no CPT: qHTS for Inhibitors of human tyrosyl-DNA phosphodiesterase 1 (TDP1): qHTS in cells in absence of CPT; DT40 Tdp1-/- hTDP1 cells, no CPT, ATP luminescence, 48 h; Potency, µM (series often up to 46.2 µM), inactives show at the top dose activity change, negative = growth inhibition, hits mostly inhibitors; 15% of 420,000 active; also: nearly all actives have a fitted effect of over 55% in size
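Seeded 400 DT40-hTDP1 cells/well (vehicle DMSO, no 20 nM CPT); pinned compounds; ≥48 hr at 37 °C; CellTiter-Glo luminescence as viability measure.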
TDP1 cell CPT: qHTS for Inhibitors of human tyrosyl-DNA phosphodiesterase 1 (TDP1): qHTS in cells in presence of CPT. Potency, µM (doses to about 46.2 µM), for inactives: at the highest dose activity change, negative = growth inhibition, actives largely listed as inhibitors. chicken DT40 Tdp1-/-;hTDP1 cells + 20 nM CPT, ATP luminescence, 48 h. AID 686979, 2013. 12% of 420,000 active; also: nearly all actives have a fitted effect of over 55% in size
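Chicken DT40 Tdp1-/- cells complemented with human TDP1, 400 cells/well, exposed to compounds plus 20 nM camptothecin for at least 48 h at 37 C; viability read as ATP content by CellTiter-Glo luminescence.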
TDP1 block: qHTS Assay for Inhibitors of Tyrosyl-DNA Phosphodiesterase (TDP1); recombinant TDP1, AlphaScreen DNA substrate cleavage; Potency, µM (titrated, usually from 130 µM), for the others: at the highest dose activity change, negative = inhibition, hits mostly inhibitors; 0.28% of 350,000 active; AID 485290, 2010; also: nearly all actives have a fitted effect of over 40% in size
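Tdp1 1 nM final; 15 min RT w/ cpd; substrate 15 nM, 5 min; beads 10 ug/ml, 10 min; AlphaScreen read. Neg ctrl: no enzyme.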
RORgamma inh: qHTS for inhibitors of ROR gamma transcriptional activity | Potency, µM (titrated, usually from 53.6 µM), for inactives: at the top dose activity change, negative = inhibition, usual class: inhibitors | AID 2551, 2010 | Drosophila S2 Gal4-RORgamma UAS-luciferase reporter, 20 h | 5.4% of 310,000 active | Nuclear receptor ROR-gamma (Mus musculus), P51450; also: nearly all actives have a fitted effect of over 60% in size
Target sequence (P51450 whole entry, looked up, the tested form may be a part): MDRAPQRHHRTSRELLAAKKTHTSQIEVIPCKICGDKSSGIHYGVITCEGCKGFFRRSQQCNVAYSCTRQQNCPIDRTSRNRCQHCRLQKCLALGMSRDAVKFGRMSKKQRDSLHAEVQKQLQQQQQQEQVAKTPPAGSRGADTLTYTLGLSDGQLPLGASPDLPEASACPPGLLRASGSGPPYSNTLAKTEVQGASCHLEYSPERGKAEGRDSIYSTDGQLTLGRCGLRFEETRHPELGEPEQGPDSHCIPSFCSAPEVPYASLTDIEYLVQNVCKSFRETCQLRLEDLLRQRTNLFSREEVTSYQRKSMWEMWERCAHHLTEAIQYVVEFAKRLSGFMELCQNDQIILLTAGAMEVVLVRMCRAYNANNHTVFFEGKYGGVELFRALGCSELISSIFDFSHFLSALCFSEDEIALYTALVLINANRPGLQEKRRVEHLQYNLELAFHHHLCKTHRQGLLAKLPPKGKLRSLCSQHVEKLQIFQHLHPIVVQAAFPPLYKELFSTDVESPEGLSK
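A Gal4/UAS one-hybrid system in insect cells: metallothionein-promoter Gal4–ROR gamma fusion plus Photinus luciferase reporter. Copper sulfate 700 uM final, 20 hr ambient incubation, luminescent detection after 10 min with reagent.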
VP16 counter: VP16 counterscreen qHTS for inhibitors of ROR gamma transcriptional activity; Drosophila S2 Gal4-VP16 UAS-luciferase, luminescence, 20 h; Potency, µM (series often up to 53.6 µM), for the others: at the top dose activity, negative = inhibition, hits mostly inhibitors; 3.5% of 310,000 active; AID 2546, 2010;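 also: Gal4-VP16 expression switched on by copper sulfate through the metallothionein promoter; nearly all actives have a fitted effect of over 50% in size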
The depositor's hits bear a star; ? = inconclusive; · = not tested or not shown; [ ] = dose if it differs, or a comment. A selection: hits, their analogues and other compounds. The true share with any hit is near 19%. Calls follow the shape of the dose curve; as a rule, active = well fitted curve in the direction sought with a large enough effect; inconclusive = small, poorly fitted or top-dose-only effect, or another doubt; inactive = no such curve, though single readings can be large; an effect the other way counts as inactive or inconclusive. % is scaled to controls: 0 for no effect and ±100 for the full control effect; potency is read from the fitted curve at half-maximal effect.

SMILES | DT40 TDP1 no CPT | TDP1 cell CPT | TDP1 block | RORgamma inh | VP16 counter
CCCCCN1C2=NCCN2c2ccccc21 | 16µM* | 29µM* | 4%[56.1 µM] | -29% | 2%
Cc1cc(NCCN2CCOCC2)n2ncc(-c3ccccc3)c2n1 | -22% | -16% | 0% | 3.5µM* | 10µM*
CCn1c(C(=O)O)c(CC(=O)Nc2ccccc2F)c2ccccc21 | -25% | -10% | 2% | 37% | -12%
CCOC(=O)N1CCc2c(sc3c2c(=O)n(Cc2ccccc2)c(=O)n3Cc2cccc(Cl)c2)C1 | 21µM* | 10µM* | 4% | · | ·
CCOC(=O)C1=C(C)n2c(s/c(=C3\C(=O)Nc4ccccc43)c2=O)=NC1c1ccc(OC)cc1 (centres undefined) | 21µM* | ? | 3% | -12% | -14%
CCCn1c(=N)n(CC(=O)c2cccs2)c2ccccc21 | ? | ? | 8% | 24% | 2%
Cc1cccc2nc(CSc3nc4[nH]ncc4c(=O)n3-c3ccccc3Cl)cc(=O)n12 | 21µM* | 15µM* | 5% | 26% | 1%
COc1ccccc1NC(=O)CC(c1ccc(OC(C)C)cc1)c1ccccc1OC (centres undefined) | 21µM* | 16µM* | 1% | -7% | -9%
CC1CCC(NC(=O)COC(=O)c2ccc3ncsc3c2)CC1 (centres undefined) | 16% | 5% | 1% | · | ·
CC1CCCCC1NC(=O)COC(=O)CCC(=O)c1cccs1 (centres undefined) | -4% | -1% | -1%[56.1 µM] | · | ·
Cc1cc(OCc2ccc(C(=O)n3cccn3)o2)ccc1Cl | ? | ? | 6% | ? | -5%
O=C(CCC1N=C2c3ccccc3N=C(SCc3cccc(Cl)c3)N2C1=O)NCc1cccs1 (centres undefined) | 21µM* | 12µM* | -2% | · | ·
O=C(Oc1cccc(Cl)c1)N1CCOCC1 | -4% | 6% | · | -13% | -2%
Nc1cc(N)nc(SCCc2ccccc2)n1 | -2% | -6% | · | 43% | 16%
COc1ccc(/C=N/NC(=O)COc2ccc3ccccc3c2)c(C(=O)O)c1OC | ? | 16µM* | 5% | 0% | -9%
COc1cccc(-c2csc(N3CCN(C(=O)NC45CC6CC(CC(C6)C4)C5)CC3)n2)c1 | 13µM* | ? | 9% | -4% | 3%
Cc1cc(C)nc(NS(=O)(=O)c2ccc(NS(=O)(=O)c3ccsc3)cc2)n1 | 5% | 6% | · | 2% | -7%
CCCCc1c(-c2ccccc2OC)ncn1CCc1cccc(OC)c1 | 18µM* | 15µM* | · | · | ·
O=C(/C=C/c1ccccc1)NC(=S)Nc1ccc(N2CCOCC2)cc1 | -30% | ? | 2% | 1µM* | 3.2µM*
Cc1cc(C(=O)NC(=S)Nc2cccc(C(=O)O)c2C)ccc1[N+](=O)[O-] | 7% | -1% | 0% | 0% | -9%
CCCCN1CC(C(=O)NCc2ccc(C)cc2)CC1=O (centres undefined) | -12% | -1% | 7% | 3% | -1%
CC(=O)Nc1cnc(NC(=O)c2cccc(F)c2)cc1C | 0% | -12% | 2% | 4µM* | ?
COc1cccc(/C=N/NC(=O)CSc2ccccc2C)c1OC | -15% | 4% | 3% | -13% | -14%
CCCNC(=O)Cn1ncc2c3ccccc3n(CCC)c2c1=O | 15µM* | ? | 4% | · | ·
CN(C)S(=O)(=O)c1cccc(NC(=S)Nc2ccc(Cl)cc2Cl)c1 | 16µM* | ? | -1% | 20µM* | ?
SMILES | DT40 TDP1 no CPT | TDP1 cell CPT | TDP1 block | RORgamma inh | VP16 counter
Cc1cc(OCCCC(=O)NCCc2nnc3ccccn23)ccc1Cl | 16µM* | ? | -1% | · | ·
CCOC(=O)C1CCCN(c2nc3ccccc3nc2NS(=O)(=O)c2ccc(C)cc2)C1 (centres undefined) | 9% | 6% | -5% | · | ·
Cc1cc(C)n(-c2nc(Nc3ccccc3C(F)(F)F)nc(-n3nc(C)cc3C)n2)n1 | 15µM* | 16µM* | 7% | 7.1µM* | 7.1µM*
CCN1/C(=C\C(=S)Nc2ccccc2)Sc2ccccc21 | 3.3µM* | 3.7µM* | 10% | 4µM* | ?
C=CCOc1ccc(/C=N/NC(=O)c2c(C)nc3ccc(Cl)cn23)cc1 | ? | 24% | · | 2.2µM* | 10µM*
CCOC(=O)C1CCN(C(=O)c2cc3ccc4ccc(C)[nH]c4c3n2)CC1 | 21µM* | 18µM* | 3% | · | ·
O=C(COC(=O)/C=C/c1cccc(Br)c1)NCCc1ccccc1 | -26% | 0% | -16%[0.505 µM] | · | ·
Cc1nn(CCc2nn[nH]n2)c2nc(-c3ccccc3)cc(C(F)(F)F)c12 | -6% | -14% | 2% | ? | ?
CC1(C)N=C(N)N=C(N)N1CCCCc1ccccc1 | 0.52µM* | 2.1µM* | · | · | ·
CCOC(=O)NC(NCc1ccccc1Cl)(C(F)(F)F)C(F)(F)F | -1% | -16% | 0% | -5% | -7%
NC(=O)C1=C[C@H](c2coc3ccccc3c2=O)C[C@H](OCc2ccc(CO)cc2)O1 | -11% | -3% | 4% | 8% | -1%
COC(=O)c1ccc(C(C(=O)NC2CCCCC2)N(Cc2ccc(F)cc2)C(=O)Cc2cccs2)cc1 (centres undefined) | 12µM* | 9.2µM* | 0% | 32% | -4%
CN1CCN(CCCNC(=O)c2ccc3c(=O)n(CCc4ccccc4)c(=O)[nH]c3c2)CC1 | ? | -3% | -13% | -6% | -2%
Cn1c(-c2ccc(Cl)nc2)nc2cc(Cl)ccc21 | -19% | 8% | · | 37% | -1%
C=CCn1c(-c2csc3ccccc23)n[nH]c1=S | -12% | -5% | 4% | 3.5µM* | 6.3µM*
COCCC(=O)Nc1ccc2c(c1)CN(C(=O)c1ccc(CSC)o1)CC2 | 2.9µM* | -28% | · | 40% | 1%
Cc1ccc(CS(=O)Cc2ccc(C(=O)NC3CCCC(C)C3C)o2)cc1 (centres undefined) | ? | 21µM* | 4% | 16% | 13%
CN(C)C(=O)C1=NOC2(C1)C(=O)Nc1ccccc12 (centres undefined) | -13% | -2% | · | · | ·
O=C(O)C(=Cc1ccccc1Cl)c1ccccc1 | -27% | ? | · | · | ·
CCCCn1c(N)c(N(CCC(C)C)C(=O)COC(=O)c2ccco2)c(=O)[nH]c1=O | -4% | 3% | -1% | 11% | 4%
O=C(Nc1nonc1NC(=O)C1CCCCC1)C1CCCCC1 | -10% | -23% | 4% | 30% | -2%
